Assay results taken from PubChem BioAssay AID485346 (Sanford-Burnham Center for Chemical Genomics, 2010).
Screen size: about 330,000 compounds; about 10,000 (3%) were called active. For the sample, actives were picked, then their nearest neighbours and some compounds at random. A number with no mark means an inactive call.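 How the source made its calls: active means inhibition of at least 50% at 8 µM in the primary screen; inactive means the rest.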

Biological target: Protein Mdm4 (Homo sapiens) + E3 ubiquitin-protein ligase Mdm2 (Homo sapiens) (UniProt O15151+Q00987)
Sequence (O15151 whole entry, looked up): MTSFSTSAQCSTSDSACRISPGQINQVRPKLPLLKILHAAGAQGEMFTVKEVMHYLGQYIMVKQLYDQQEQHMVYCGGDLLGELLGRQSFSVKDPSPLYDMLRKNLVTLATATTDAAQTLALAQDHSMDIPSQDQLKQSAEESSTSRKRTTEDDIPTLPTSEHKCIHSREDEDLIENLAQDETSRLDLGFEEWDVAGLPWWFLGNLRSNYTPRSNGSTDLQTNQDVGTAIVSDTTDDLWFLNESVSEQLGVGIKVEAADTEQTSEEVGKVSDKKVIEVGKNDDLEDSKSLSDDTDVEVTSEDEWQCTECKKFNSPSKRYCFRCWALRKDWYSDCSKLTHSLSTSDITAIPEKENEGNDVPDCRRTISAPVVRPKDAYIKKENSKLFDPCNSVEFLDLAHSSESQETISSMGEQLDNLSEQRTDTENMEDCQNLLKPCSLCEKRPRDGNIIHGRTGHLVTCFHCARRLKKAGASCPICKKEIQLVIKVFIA
Sequence (Q00987 whole entry, looked up): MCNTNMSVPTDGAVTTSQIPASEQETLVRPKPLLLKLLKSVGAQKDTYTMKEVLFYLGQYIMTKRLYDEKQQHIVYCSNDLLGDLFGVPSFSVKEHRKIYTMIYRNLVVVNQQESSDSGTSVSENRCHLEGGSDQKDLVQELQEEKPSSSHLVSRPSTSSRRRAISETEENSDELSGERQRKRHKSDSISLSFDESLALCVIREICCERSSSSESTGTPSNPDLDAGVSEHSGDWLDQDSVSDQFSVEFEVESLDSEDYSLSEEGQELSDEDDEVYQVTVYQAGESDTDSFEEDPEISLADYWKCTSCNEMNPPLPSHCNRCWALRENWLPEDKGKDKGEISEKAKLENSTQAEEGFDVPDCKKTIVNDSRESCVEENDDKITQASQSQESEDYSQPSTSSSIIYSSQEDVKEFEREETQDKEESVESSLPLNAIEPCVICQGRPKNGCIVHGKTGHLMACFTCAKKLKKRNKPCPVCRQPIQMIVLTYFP
Experiment: inhibitors of human Mdm2-MdmX association, primary screen, cell-based, luminescence, split luciferase, SaOS-2, uHTS (AID 485346)
Conditions: SaOS-2 split-luciferase Mdm2/MdmX complementation, at 8 µM, stronger effect = higher value

First: COc1ccc(N2CCC(CNC(=S)Nc3c(C)cccc3C)C2)cc1 (configuration not stated)
Second: COc1ccc(CNC(=O)C2CCCC2)cc1
The inhibition of the first is lower: 0.075% for the first, 1.84% for the second.

Going from `Cc1ccc(C(=O)NCCc2nnc(SCC(=O)Nc3cccc(C(=O)O)c3)n2C)cc1` to `COc1ccc(CC(=O)NCc2nnc(SCC(=O)Nc3ncc(C)s3)n2C)cc1`, the inhibition rises from -17.8% to 6.63%.

First: Cc1ccc(NS(=O)(=O)c2ccc3c(c2)n(C)c(=O)c(=O)n3C)c(C)c1
Second: CC(=O)c1ccc(S(=O)(=O)N2CCN(c3nc4c(C)c(C)ccc4cc3C#N)CC2)cc1
The inhibition of the first is lower: -12.6% for the first, 32.9% for the second.

Going from `Cc1ccc(-n2nc3c(=O)n(C(C)C(=O)NCc4ccc5c(c4)OCO5)nc(C)c3c2C)cc1` (configuration not stated) to `CC(C#N)OC(=O)c1cccnc1SCC(=O)Nc1ccc2c(c1)OCO2` (configuration not stated), the inhibition falls from 32.4% to -12.8%.

Going from `COc1ccc(CCNC(=O)/C(C#N)=C2\N=C(NC(=O)c3cccs3)c3ccccc32)cc1` to `Cc1ccc(C)c(NC(CC(=O)c2ccccc2)C(=O)OCC(=O)c2cccs2)c1` (configuration not stated), the inhibition rises from -11.7% to -9.67%.

Compared with `C#CCSc1nnc(-c2sc3ccccc3c2Cl)o1`, `Cc1nnc(Nc2ccccc2F)s1` is higher in inhibition: -91.8% for the first, 1.11% for the second.

Compared with `O=C(Cc1ccc(-c2ccccc2)cc1)NC(c1ccccc1)c1ccccc1`, `C[n+]1cc(-c2ccccc2)oc1-c1ccccc1` is lower in inhibition: 6.83% for the first, -21.5% for the second.

Going from `CCOC(=O)C(C(=O)OCC)C(C#N)c1ccccc1` (configuration not stated) to `CCOC(=O)c1ccccc1NC(=O)CSc1nc2ccccc2c(=O)[nH]1`, the inhibition rises from -30.8% to 10.1%.

Going from `O=C(NC(=O)N1CCSCC1)c1c(Cl)cccc1Cl` to `Cc1ccc(NC(=O)CCCNC(=O)c2ccc(Cl)cc2)cc1S(=O)(=O)N1CCCCC1`, the inhibition rises from -31.4% to 14.3%.

Compared with `COc1ccc(CN2C(=O)CC(Cc3ccc(C)cc3)C2=O)cc1OC` (configuration not stated), `COc1ccc(-c2nnc(NC(=O)CS(=O)(=O)c3ccc(Cl)cc3)o2)c(OC)c1` is lower in inhibition: 5.73% for the first, -3.12% for the second.

Going from `CCc1cccc(C)c1NC(=O)COC(=O)CNC(=O)c1cccs1` to `CCN(CC(=O)Nc1c(F)cccc1F)C(=O)c1ccc(-c2ccc(C(C)=O)cc2)o1`, the inhibition rises from -18.9% to -16.4%.

Compared with `CC1=C(C/C=C(\C)CCCC(C)CCCC(C)CCCC(C)C)C(=O)c2ccccc2C1=O` (configuration not stated), `Cc1cc(C)c(NC(=O)C[N+](C)(C)CC(O)COc2cccc3ccccc23)c(C)c1` (configuration not stated) is higher in inhibition: -7.28% for the first, 12.6% for the second.

Compared with `CC(C)CC(NC(=O)C1CCCN1C(=O)[C@@H](C)NC(=O)OCc1ccccc1)C(=O)NCC(N)=O` (some centres not stated), `CCC1CCCCN1CCCNC(=O)Cn1nc(-c2ccccc2)ccc1=O` (configuration not stated) is higher in inhibition: -21.6% for the first, 5.14% for the second.

First: COc1ccc(C2C(C(C)=O)=C(O)C(=O)N2CCc2c[nH]c3ccccc23)cc1 (configuration not stated)
Second: CCn1cc(CCC(=O)NCc2ccc(F)cc2)c2ccccc21
The inhibition of the first is lower: -16.3% for the first, -7.13% for the second.

Going from `CCc1noc(C)c1C(=O)Nc1nc2ccc(OC)cc2s1` to `COc1ccc2nc(NC(=O)NC3CCCCC3)sc2c1`, the inhibition falls from 0.6% to -142%.

First: Cc1csc2ncc(C(=O)N(Cc3ccccc3)c3ccccn3)c(=O)n12
Second: CC(=O)NCc1ccc(-c2csc(NC(=O)CCCc3nc4ccccc4c(=O)[nH]3)n2)cc1
The inhibition of the first is lower: 0.705% for the first, 6.81% for the second.

Compared with `CC(C)NC(=O)c1ccccc1S(=O)c1ccccc1C#N` (configuration not stated), `Cc1ccc(NC(=O)c2cc3ccccc3o2)cc1` is lower in inhibition: -7.43% for the first, -218% for the second.

Compared with `O=C(Nc1nnc(-c2ccco2)o1)c1ccc(S(=O)(=O)N2CCOCC2)cc1`, `CC(=O)c1ccc(OCCCC(=O)Nc2ccc(C)c(S(=O)(=O)N3CCOCC3)c2)cc1` is higher in inhibition: -9.19% for the first, 13.1% for the second.

First: CC(C)(C)n1nnc(CCc2nnn(C(C)(C)C)n2)n1
Second: CCOc1ccc(NC(=O)CSc2nncn2C)cc1
The inhibition of the first is higher: 13.5% for the first, 6.1% for the second.

Compared with `O=C(CN1C(=O)c2ccccc2S1(=O)=O)NC1CCCCC1`, `CC1CCCN(C(=O)CN2C(=O)c3ccccc3S2(=O)=O)C1` (configuration not stated) is lower in inhibition: 12.3% for the first, 3.88% for the second.

First: O=C(N/N=C/c1cccc(O)c1)c1cc2c(ccc3ccccc32)o1
Second: CC1CC(=O)Nc2ccccc2N1C(=O)COc1ccc2cc(Br)ccc2c1 (configuration not stated)
The inhibition of the first is lower: -1.11% for the first, 20% for the second.

First: Cc1cccc(N2C(=O)N3[C@H](c4ccc(F)cc4)[C@@H]4C(=O)N(C5CCCCC5)C(=O)[C@@H]4[C@]3(Cc3ccccc3)C2=O)c1
Second: O=C1[C@H]2[C@@H](c3ccc(Cl)cc3)N3C(=O)N(c4cccc(F)c4)C(=O)[C@@]3(Cc3ccccc3)[C@H]2C(=O)N1C1CCCCC1
The inhibition of the first is higher: 18.2% for the first, 4.69% for the second.

Compared with `Cc1ccc(CN2CCN(/N=C/c3cccnc3)CC2)c(C)c1`, `Cc1noc(C)c1C(=O)OCC(=O)N1CCN(S(=O)(=O)c2ccc3ccccc3c2)CC1` is lower in inhibition: -1.63% for the first, -6.59% for the second.

Going from `CC(C)c1ccc(Cc2nnc(NCCCO)[nH]c2=O)cc1` to `O=c1[nH]c(NCCO)nnc1Cc1ccc(Cl)cc1`, the inhibition rises from -3.05% to 16.8%.

First: OC(CN=c1sc2ccccc2n1CC(O)COc1ccccc1)COc1ccccc1 (configuration not stated)
Second: CCC(C)Sc1nc2c(c(=O)[nH]c(=O)n2C)n1CC(O)COc1cccc2ccccc12 (configuration not stated)
The inhibition of the first is higher: 33.4% for the first, 16.9% for the second.

Going from `Cc1cccc(NC(=O)CN2CCN(CC(=O)NCC3(N4CCCCC4)CCCCC3)CC2)c1C` to `CCC1CCCCN1CCCNC(=O)C1CCC(Cn2c(=O)[nH]c3ccccc3c2=O)CC1` (configuration not stated), the inhibition falls from -24.2% to -28.9%.

Going from `Cc1nc2nc(C)c(CCC(=O)N3CCN(c4ccccc4)CC3)c(C)n2n1` to `Cc1cc(C)n2nc(C(=O)OCC(=O)N(C)CC(=O)Nc3ccc(F)cc3)nc2n1`, the inhibition falls from 7.55% to -1.93%.

First: COc1ccc(CNC2CCCCC2)cc1
Second: COC(=O)Cc1ccc(OCC(=O)NC2CCCC2)cc1
The inhibition of the first is lower: 7.1% for the first, 8.06% for the second.

Compared with `C=CCN1C(=O)C(O)(CC(=O)c2ccc(Cl)cc2)c2ccccc21` (configuration not stated), `O=c1c2cc(Br)ccc2nc(-c2cccc(Cl)c2)n1O` is higher in inhibition: 4.99% for the first, 40.4% for the second.

Compared with `C=CCC(CC=C)(C(N)=O)c1ccccc1`, `NC(=O)C(Cc1ccccc1)NC(=O)C12CC3CC(CC(C3)C1)C2` (configuration not stated) is lower in inhibition: 11.4% for the first, 2.27% for the second.

Going from `CCC(C)(C)c1ccc(Oc2ccc(NC(=O)COC(=O)C3=COCCO3)cc2)cc1` to `O=C(Nc1ccc(C(F)(F)F)cc1)c1cccc(-n2cnnn2)c1`, the inhibition falls from 0.755% to -13.9%.

Going from `C[C@@H](O)c1nc2ccccc2n1N` to `Nc1cccc2c1C(=O)N(Cc1nnc(-c3ccccc3Br)o1)C2=O`, the inhibition rises from -21.5% to 2.07%.

First: CC(=O)c1ccc(S(=O)(=O)N2CCC3(CC2)OCCO3)cc1
Second: Cc1ccc(S(=O)(=O)CC(=O)Nc2nnc(C)s2)cc1
The inhibition of the first is lower: -6.56% for the first, 7.87% for the second.

Compared with `Cc1cc(C)n2nc(C(=O)OCC(=O)N(CCC#N)c3ccc(F)cc3)nc2n1`, `CCSc1nnc(NC(=O)c2ccc(C)cc2)s1` is lower in inhibition: 11.4% for the first, -64.2% for the second.

First: O=C(c1nnc(-c2ccc(Cl)cc2)o1)C1CCCC1
Second: S=c1[nH]nc(-c2ccc(Cl)cc2)n1CC1CCCO1 (configuration not stated)
The inhibition of the first is lower: -34.3% for the first, -1.54% for the second.

Going from `Cc1nc(NC(=O)c2cccc(Cl)c2)sc1-c1csc(Nc2cccc(Cl)c2)n1` to `Cc1nnc(NC(=O)c2ccc3nccnc3c2)s1`, the inhibition rises from -2.75% to 6.88%.

In the case of `COCCSc1nnc(NC(=O)CCS(=O)(=O)Cc2ccccc2)s1`, the inhibition is reported as 25.9%.

`O=C(NCC#CCSc1nnc(-c2cccc3ccccc23)o1)c1cccs1` was tested, and the inhibition was 81.5% (active).
`CCOC(=O)/C=C/C(=O)OCC(=O)NC(c1ccccc1)c1ccccc1` was tested, and the inhibition was 69.4% (active).
In the case of `Cc1ccccc1C(CC(=O)c1cccs1)C(C#N)C#N` (configuration not stated), the inhibition is reported as 75.4% (active).
With `COc1ccc2nc(Nc3nc4ccc(NC(C)=O)cc4s3)sc2c1` the inhibition was 79.7% (active).
In the case of `COc1cccc(-c2nnc(NC(=O)c3ccc(S(=O)(=O)N(CC(C)C)CC(C)C)cc3)o2)c1`, the inhibition is reported as 72.2% (active).
In the case of `O=C(CN1C(=O)c2ccccc2S1(=O)=O)N1CCc2ccccc21`, the inhibition is reported as 68% (active).
In the case of `Cc1c(/C=N\NC(=O)c2cc3ccccc3o2)c2ccccc2n1C`, the inhibition is reported as 50.8% (active).
With `O=C1[C@H]2[C@@H](c3ccc(F)cc3)N3C(=O)N(c4ccc(C(F)(F)F)cc4)C(=O)[C@@]3(Cc3ccccc3)[C@H]2C(=O)N1C1CCCCC1` the inhibition was 95.3% (active).
With `COc1ccc(Cc2nnc(N/N=C/c3ccccc3O)[nH]c2=O)cc1OC` the inhibition was 66.5% (active).
In the case of `COc1ccc(CNc2nc(NCc3ccc(OC)cc3)c3ncn(C4CCCC4)c3n2)cc1`, the inhibition is reported as 60.8% (active).
With `CC(C)c1ccccc1OCC(O)CN(CC(O)COc1cccc2ccccc12)C(C)C` (configuration not stated) the inhibition was 59.8% (active).
With `O=C1CN(c2nc(-c3ccccc3)c3cc(Br)ccc3n2)c2ccccc2N1` the inhibition was 66.1% (active).
`CC(=O)c1ccc(S(=O)(=O)N2CCN(C(=O)/C=C/c3ccc4ccccc4n3)CC2)cc1` was tested, and the inhibition was 79.9% (active).
For `O=C(c1[nH]ncc1-c1ccc(Cl)cc1)C1CO1` (configuration not stated), the inhibition was 78.2% (active).
With `CCC1CCCCN1CCCNC(=O)c1cc2c(Cl)nc3ccccc3c2s1` (configuration not stated) the inhibition was 58.7% (active).
For `O=C(CSc1nc2ccccc2c(=O)[nH]1)Nc1nc(-c2ccc(Br)cc2)cs1`, the inhibition was 75.5% (active).
In the case of `O=C(Nc1ccc(-c2csc(Nc3cccc(C(F)(F)F)c3)n2)cc1)c1cccc(C(F)(F)F)c1`, the inhibition is reported as 69.4% (active).
For `Cc1ccc(CS(=O)(=O)c2ncc(Cl)c(C(=O)Nc3nnc(C)s3)n2)cc1`, the inhibition was 99.7% (active).
`CSc1nnc(NC(=O)c2nc(S(=O)(=O)Cc3ccc(C)cc3)ncc2Cl)s1` was tested, and the inhibition was 98.2% (active).
